D3 antag = D3 dopamine receptor (human) antagonism; P35462; D3R cells, DiscoveRx beta-arrestin luminescence, antagonist mode; active compounds read low; max response, negative = inhibition, %; actives 2.5% (n = 360,000); in the data active means max response below about -50%; inconclusive means no clear call, values can overlap the other calls; further: on the % scale 0 is the no-effect control and ±100 the full control effect
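Cells plated overnight at 1500 cells/well, then exposed to library compounds with dopamine controls for 90 minutes at 37 degrees C. DiscoveRx reagent added for 30–60 minutes at room temperature; luminescence read, quantitative HTS format.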
DRD3 agonist = agonists of human D3 dopamine receptor. P35462. D3R DiscoveRx beta-arrestin cells, luminescence, 90 min. max activation, %. actives 0.58% (n = 410,000). AID 652048; in the data active means max activation above about 30%; further: 0% is about no effect
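Agonist-mode cell screen: cells plated at 1500/well and incubated overnight at 37 °C, then exposed to library compounds for 90 min at 37 °C. Detection reagent was added for 30–60 min at room temperature, and luminescence was read.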
D1 antag = antagonists of human D1 dopamine receptor | P21728 | HEK293 TREx D1 cells, calcium flux, dopamine EC80; active compounds read low | activity change, negative = inhibition, % at 10 µM | actives 3.2% (n = 360,000); in the data active means activity change below about -30%; further: on the % scale 0 is the no-effect control and ±100 the full control effect
Target sequence (P21728 whole entry, looked up): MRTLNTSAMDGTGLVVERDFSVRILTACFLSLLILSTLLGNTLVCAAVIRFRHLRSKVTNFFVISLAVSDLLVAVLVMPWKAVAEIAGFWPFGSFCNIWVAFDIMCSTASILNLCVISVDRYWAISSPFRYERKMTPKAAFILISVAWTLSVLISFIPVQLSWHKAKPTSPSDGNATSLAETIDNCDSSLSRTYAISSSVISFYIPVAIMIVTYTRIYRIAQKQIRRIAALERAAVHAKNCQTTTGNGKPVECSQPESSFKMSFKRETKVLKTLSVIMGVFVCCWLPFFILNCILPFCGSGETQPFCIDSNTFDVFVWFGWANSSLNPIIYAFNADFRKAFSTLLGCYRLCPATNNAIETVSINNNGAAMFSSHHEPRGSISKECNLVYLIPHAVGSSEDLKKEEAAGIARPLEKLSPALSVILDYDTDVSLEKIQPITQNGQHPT
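Cells carrying a force-coupled, tetracycline-inducible human D1 receptor report calcium flux. Each well gets a 10 s baseline, compound with 180 s monitoring, then an EC80 dopamine stimulus with a second 180 s kinetic read.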
D1 ag = activates the human D1 dopamine receptor; P21728; HEK293 T-REx D1 cells, calcium flux, agonist mode; activation, % at 2 µM; AID 504660; actives 1% (n = 360,000); in the data active means activation above about 30%; further: 0% is about no effect
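Agonism was scored from calcium flux recorded over 180 s (1 read/s) after pintool compound addition, following a 10-cycle baseline. Cells were inducible force-coupled HEK293 TREx D1, plated overnight at 30 C and loaded with no-wash calcium dye.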
D1 potentiator = enhances dopamine response at the human D1 receptor. potentiation, % at 10 µM. AID 504651. P21728. actives 0.036% (n = 360,000). HEK293 TREx D1 cells, calcium flux, dopamine EC20 potentiation; in the data active means potentiation above about 30%; further: 0% is about no effect
An asterisk follows results filed as active; ? = inconclusive; . = no result shown. An excerpt weighted towards active compounds, which were near 6% of everything screened.

SMILES	D3 antag	DRD3 agonist	D1 antag	D1 ag	D1 potentiator
Cc1cccc(N2C(=O)N(Cc3cc(=O)n4ccccc4n3)c3ccccc3S2(=O)=O)c1	.	-15.4	-68.6*	0.3	3.4
CCc1ccc(/C=C2\Oc3cc(OS(C)(=O)=O)ccc3C2=O)cc1	0.3	3.9	-21.9	3.1	-6.3
CC(C)C(C(=O)NC(C)(C)C)N1C(=O)c2ccccc2C1=O (centres undefined)	21.6	0.8	9.4	1.4	-9.8
CCCC(c1nnnn1Cc1ccco1)N1CCN(c2cc(Cl)ccc2C)CC1 (centres undefined)	-62.1*	-8.0	3.3	1.3	0.7
CCOc1ccc(CN2CCC(n3nccc3NC(=O)CCCc3ccccc3)CC2)cc1	-55.3*	-1.5	15.9	0.3	1.4
CC(C)(C)NC(=O)CN(C(=O)c1snc(C(=O)NC2CCCCC2)c1N)c1ccc(F)cc1	-25.7	-11.6	11.9	4.4	.
Cc1noc(C)c1CN(C(=S)NC(C)C)c1ccccc1	-7.9	-7.4	-32.3*	3.1	-4.7
O=C(c1ccccc1)N1CCN(CC(O)COC2CCCCC2)CC1 (centres undefined)	?	-7.1	-10.1	1.4	-1.9
COc1cccc(-c2nnc(SCC(=O)NC3CCS(=O)(=O)C3)n2C)c1 (centres undefined)	-25.5	3.9	-35.2*	3.2	-6.6
Cc1cc(NC(=O)CS(=O)(=O)c2cn(Cc3cccc(F)c3)c3ccccc23)no1	-19.4	1.3	-4.4	1.7	2.5
O=C(C1CC1)N1CCN(c2ccnc3cc(Cl)ccc23)CC1	-67.9*	1.8	7.9	5.3	-0.7
O=c1cc(-c2ccccc2)nc2nc(SCc3ccccc3)[nH]n12	?	-3.8	-32.3*	1.1	-6.5
O=C(Nc1ccc(OC(F)(F)F)cc1)N1CCN(c2ccnc3cc(Cl)ccc23)CC1	-15.9	5.7	-40.5*	10.2	-12.4
CC(=O)Nc1ccc(-c2ccnc3c2CC(C)(C(=O)NCCc2ccccc2)O3)cc1 (centres undefined)	-114.9*	-21.3	.	.	.
O=C(Oc1cccc2cccnc12)c1cccc([N+](=O)[O-])c1	?	-21.1	-9.4	4.2	-2.6
Cc1cc(NC(=O)c2cc(-c3ccc(Cl)c(Cl)c3)on2)n(-c2ccccc2)n1	.	2.0	-7.8	1.2	0.5
Cn1c(=O)c2c(nc(OC3CCCCCC3)n2C)n(C)c1=O	-20.4	6.9	.	.	.
COc1ccc(N2CCN(CCCNC(=O)C3(S(=O)(=O)c4ccc(Cl)cc4)CC3)CC2)cc1	2.5	2.6	2.8	1.4	1.2
CC(=O)Nc1ccc(S(=O)(=O)Oc2ccc(/C=C3\SC(N)=NC3=O)cc2)cc1	3.3	-6.0	15.7	0.5	10.9
O=C1C=CC(=O)N1CCCCCCCCCCN1C(=O)C=CC1=O	-99.8*	-18.9	.	.	.
COc1ccccc1N1N=C(c2ccc([N+](=O)[O-])cc2)CC1c1ccccc1 (centres undefined)	-9.0	-5.9	-6.2	62.5*	-3.9
Cc1ccc(C)c(OCC(=O)Nc2ccc3c(c2)OCO3)c1	13.5	0.8	1.3	7.2	-5.7
Cc1ccc(S(=O)(=O)c2cn(CC(=O)Nc3cccc(C)c3)c3cc4c(cc3c2=O)OCO4)cc1	.	-5.0	-5.3	3.6	-3.3
COCCNC(=O)C1CCN(C(=O)c2cc3sccc3n2Cc2ccc(Cl)cc2)CC1	.	10.8	-24.4	15.2	-4.7
Cc1cc2c(s1)c1cnn(Cc3cc(F)c(F)c(F)c3F)c(=O)c1n2C	.	.	-10.5	-1.6	13.3
SMILES	D3 antag	DRD3 agonist	D1 antag	D1 ag	D1 potentiator
COc1ccc(NC(=O)C(OC(=O)CNC(=O)c2ccccc2)c2ccccc2)c(C)c1 (centres undefined)	.	.	-47.6*	2.2	4.3
CO[C@@H]1[C@@H](OC)[C@H](C)[C@@](O)(CC(=O)O)O[C@H]1[C@H](C)[C@H]1O[C@@]2(CC[C@@](C)([C@H]3CC[C@@](C)([C@@H]4O[C@@H]([C@H]5O[C@](C)(O)[C@H](C)C[C@@H]5C)C[C@@H]4OC4C[C@H](OC)[C@@H](OC)[C@H](C)O4)O3)O2)C[C@H](O)[C@H]1C (some centres undefined)	.	9.5	.	.	.
COc1ccc(CN2CC(C(=O)NCCc3ccccc3)CC2=O)cc1 (centres undefined)	-7.4	-7.0	22.0	0.4	3.9
CCOc1cc(/C=N/NC(=O)CCn2nc(C)cc2C)ccc1O	2.1	1.5	0.7	2.2	-9.3
Cc1nc2ccccn2c1C(=O)N/N=C/c1cc(C)n(-c2ccc(Br)cc2)c1C	-24.0	-5.3	-47.4*	2.2	-23.1
Cc1cc(Br)cn2c(CC(C)(C)C)c(C3CCCCC3)nc12	-9.6	-10.6	.	.	.
COc1cc(C=O)ccc1OCCCOc1ccccc1[N+](=O)[O-]	0.1	3.5	-12.6	12.4	-4.0
Cc1c(CC(=O)N2CCCCC2)c(=O)oc2c(C)c3occ(C(C)(C)C)c3cc12	.	-0.7	12.0	0.6	0.9
CC(C)Cc1nc(SCC(=O)NCC2CCCO2)c2c(=O)n(C)c(=O)n(C)c2n1 (centres undefined)	1.2	2.8	-92.1*	2.7	-13.9
COc1ccc(Nc2nc(C)cc(-c3cc(-c4ccccc4)on3)n2)cc1	34.5	51.5*	.	.	.
COc1ccc(Br)cc1CNC(=O)C1CCCN(S(=O)(=O)N2CC(C)CC(C)C2)C1 (centres undefined)	12.2	3.5	-32.6*	4.1	-3.5
Cc1cc(CCCCCCCCc2cc(C)cc(=O)o2)oc(=O)c1	21.9	9.1	-21.9	12.3	-4.5
Cc1ccc(Cn2c(=O)c3ccccc3n3c(-c4cccc(O)c4)nnc23)cc1	.	-0.4	-0.5	0.0	-1.3
Cc1sc2ncn(CC(=O)NCC(=O)N(C)C3CCCCC3)c(=O)c2c1C	-13.7	18.1	-34.4*	0.0	-3.1
COc1ccc(OCC(=O)N2CCN(C(=O)c3cc(OC)c(OC)c(OC)c3)CC2)cc1	.	-13.6	10.8	-0.6	0.5
C[C@@H]1[C@H](O)[C@@H](C)/C=C/C=C\C=C\C=C\C=C\C=C\C=C\[C@H](O[C@@H]2O[C@H](C)[C@@H](O)[C@H](N)[C@@H]2O)C[C@@H]2O[C@](O)(C[C@@H](O)C[C@@H](O)[C@H](O)CC[C@@H](O)C[C@@H](O)CC(=O)O[C@H]1C)C[C@H](O)[C@H]2C(=O)O (stereo in doubt)	.	-14.1	.	.	.
O=C(Cc1ccc(Cl)cc1)Nc1cc(S(=O)(=O)N2CCOCC2)ccc1N1CCCC1	-10.9	-7.5	-4.8	-3.7	-0.3
CC(C)[C@H](NS(=O)(=O)c1ccc2c(c1)OCCO2)C(=O)OCC(=O)Nc1ccccc1Cl	-9.2	1.1	-9.9	5.0	-6.2
O=C(Cc1cn(-c2ccccc2)nc1-c1ccccc1)N1CCCCC1	-3.8	4.1	-1.6	4.4	-8.1
CC(=O)c1nc(N2C(=O)CC(Cc3cc(C)cc(C)c3)C2=O)sc1C (centres undefined)	?	-14.2	-15.1	1.4	-0.9
Cc1ccc(OCc2cc(C(=O)N(CCO)Cc3cccs3)no2)cc1C	9.9	4.0	-45.2*	16.6	-8.2
Cc1n[nH]c(C)c1CN(C)C(=O)C1CCC(=O)N(CCc2cccc(F)c2)C1 (centres undefined)	0.8	-2.5	-32.9*	3.6	1.1
C=CC[C@@H]1Cc2c(Br)ccc(Br)c2[C@@H](CC=C)N1	3.6	32.1*	2.5	0.6	0.1
Cc1ccc(S(=O)(=O)N(Cc2ccccc2)Cc2ccco2)cc1	7.2	-16.9	-30.7*	10.7	-9.3
CCN(CC)CCNC(=O)Cc1nn(CC)c(=O)c2ccccc12	-15.3	-14.6	19.5	4.3	-5.5
NS(=O)(=O)c1ccc(NC(=O)CN2CCN(c3ccc(F)cc3)CC2)cc1	.	3.5	0.7	0.5	-0.2
Cc1ccc(S(=O)(=O)CC(=O)c2ccccc2)cc1	5.4	7.3	-2.1	3.0	-2.4
CN(CC(=O)N1CCOCC1)Cc1c(Cl)cccc1NC(=O)c1ccccc1	.	-0.3	.	.	.
O=C(CN1CCN(c2ccccc2)CC1)Nc1ccccc1Cl	0.2	5.9	.	-0.4	-2.6

Screening data deposited in PubChem by National Center for Advancing Translational Sciences (NCATS).
